# This is a sample that favours compounds with a hit; in the whole collection about 1.1% have one here.
# HePTP inhibitor = inhibitors of human HePTP phosphatase, primary screen, biochemical, absorbance, leukemia target; Tyrosine-protein phosphatase non-receptor type 7 (Homo sapiens), P35236; recombinant HePTP phosphatase activity, OD absorbance; inhibition, % at 20 µM; 110,000 tested, 0.64% active; in the data active = inhibition above about 50%;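 note: plate controls were vehicle for no effect and reference inhibitor for full effect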
# MT1-MMP txn act = MT1-MMP promoter reporter activation – cell-based, luciferase luminescence, primary screen; HT1080 MT1-MMP promoter luciferase reporter, overnight; active compounds read high; 86,000 tested, 0.16% active; AID 750, 2007; activation factor at 10 µM;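 active = activation factor of at least 2 for MT1-MMP transcription at 10 µM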
# HER2 expr 66K = inhibitors of Her2 protein expression, primary screen, SKBR-3 cells, AlphaScreen, 66K library. 65,000 tested, 0.69% active. SKBR-3 HER2 protein level, 18-24 h; active compounds read low. HER2 level % of control, % at 10 µM;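 active = HER2 level under 5% of the carrier-only control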;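 note: 100% = DMSO carrier and 0% = 500 nM PU-H71 HSP90 inhibitor; lower value means stronger loss of Her2 protein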
# Hsp90 inh = tumor Hsp90 inhibitors, primary screen, cell lysate, fluorescence polarization, NCI-N417 lysate; Cy3B-geldanamycin FP displacement; inhibition, % at 30 µM; 64,000 tested, 0.35% active; AID 429, 2006;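 active = inhibition above 50%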;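 note: 0% = tracer plus lysate wells and 100% = tracer alone without lysate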
# TNAP act DEA = human TNAP enzyme activators, primary screen, biochemical, luminescent, intermediate phosphate acceptor level; purified TNAP, CDP-star luminescence, 100 mM DEA, 30 min; active compounds read high; scale: 0 levamisole-inhibited, 1 vehicle-only enzyme; activation factor at 20 µM; 64,000 tested, under 10 active;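 active = activation factor of at least 2 at 20 µM, relative to controls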
# Ec RNAP inh = E. coli RNAP inhibitors, biochemical. E. coli RNA polymerase, fluorescence transcription assay. 62,000 tested, 0.2% active. inhibition, %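 (tested at 10 µM)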. AID 559, 2006. DNA-directed RNA polymerase subunit beta (Escherichia coli (strain K12)), P0A8V2; in the data active = inhibition above about 20%;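 note: 0% = enzyme without compound and 100% = no enzyme blank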
# Target sequence (P0A8V2 whole entry, looked up): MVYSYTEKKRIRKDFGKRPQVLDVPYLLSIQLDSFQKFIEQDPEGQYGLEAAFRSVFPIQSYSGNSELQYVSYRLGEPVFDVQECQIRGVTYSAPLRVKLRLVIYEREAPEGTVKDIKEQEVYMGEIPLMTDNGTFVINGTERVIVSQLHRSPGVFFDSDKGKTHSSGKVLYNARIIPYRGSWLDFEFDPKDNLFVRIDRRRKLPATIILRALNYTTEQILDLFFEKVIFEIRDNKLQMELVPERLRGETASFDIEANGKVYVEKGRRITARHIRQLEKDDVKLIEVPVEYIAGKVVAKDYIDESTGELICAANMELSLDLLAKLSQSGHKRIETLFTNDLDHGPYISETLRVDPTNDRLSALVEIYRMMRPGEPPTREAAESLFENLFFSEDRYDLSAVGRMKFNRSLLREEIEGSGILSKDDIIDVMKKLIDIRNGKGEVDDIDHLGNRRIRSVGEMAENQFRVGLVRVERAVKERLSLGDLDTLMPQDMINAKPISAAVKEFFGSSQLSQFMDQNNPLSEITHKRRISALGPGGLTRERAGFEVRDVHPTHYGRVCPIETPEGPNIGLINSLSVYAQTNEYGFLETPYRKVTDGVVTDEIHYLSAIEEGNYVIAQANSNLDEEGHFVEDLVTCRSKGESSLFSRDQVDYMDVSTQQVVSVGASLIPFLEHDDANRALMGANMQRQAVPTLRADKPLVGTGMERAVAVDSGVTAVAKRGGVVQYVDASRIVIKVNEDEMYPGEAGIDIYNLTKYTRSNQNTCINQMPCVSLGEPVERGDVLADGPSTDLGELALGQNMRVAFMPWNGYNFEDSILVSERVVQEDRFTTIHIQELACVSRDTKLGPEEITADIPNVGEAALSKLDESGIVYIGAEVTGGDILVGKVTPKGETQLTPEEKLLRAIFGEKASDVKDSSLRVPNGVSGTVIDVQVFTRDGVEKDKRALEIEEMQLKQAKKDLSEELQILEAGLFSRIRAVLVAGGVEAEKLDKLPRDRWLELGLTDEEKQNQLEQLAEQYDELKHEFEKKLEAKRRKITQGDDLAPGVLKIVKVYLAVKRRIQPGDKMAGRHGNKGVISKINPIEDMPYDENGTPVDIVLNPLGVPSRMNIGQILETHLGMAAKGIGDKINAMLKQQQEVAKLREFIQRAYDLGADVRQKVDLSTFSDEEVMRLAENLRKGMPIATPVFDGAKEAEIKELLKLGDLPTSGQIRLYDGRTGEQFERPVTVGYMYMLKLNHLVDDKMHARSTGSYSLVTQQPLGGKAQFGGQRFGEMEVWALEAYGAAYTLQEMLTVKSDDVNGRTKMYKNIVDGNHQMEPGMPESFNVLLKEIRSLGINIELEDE
# The depositor's hits bear a star; / = not tested or not shown.
SMILES,HePTP inhibitor,MT1-MMP txn act,HER2 expr 66K,Hsp90 inh,TNAP act DEA,Ec RNAP inh
CCCCCCCCNc1nc(OC)nc(OC)n1,68*,/,/,/,/,/
COc1ccc(C2=C/C(=C\c3cccc([N+](=O)[O-])c3)C(=O)O2)cc1,6,/,/,/,/,/
O=C1c2ccc(Oc3ccc4c(c3)C(=O)N(c3ccc(S)cc3)C4=O)cc2C(=O)N1c1ccc(S)cc1,102*,/,/,/,/,/
COc1ccc(C(=O)Nc2cc(Cl)ccc2Cl)cc1NC(=O)C(C)Oc1ccccc1 (stereo unspecified),0,/,/,/,/,/
CCOc1cc(N2CCOCC2)c(OCC)cc1N,68*,/,/,/,/,/
CCc1ccc(-c2cc(C(=O)Nc3nccs3)c3ccccc3n2)cc1,8,/,/,/,/,/
Oc1ccc(C2CNCCc3c2cc(O)c(O)c3Cl)cc1 (stereo unspecified),/,/,/,75*,/,/
CCOC(=O)C1=C(C)N=c2s/c(=C/c3ccc(F)cc3)c(=O)n2C1c1cccc([N+](=O)[O-])c1 (stereo unspecified),7,/,/,/,/,/
Cc1ccc(CNC(=O)C(C)Oc2ccc(Cl)cc2Cl)cc1 (stereo unspecified),5,/,/,/,/,/
Cc1ccc(/C=N/NC(=O)c2ccccc2C)cc1,-6,/,/,/,/,/
COc1cc(Br)c(/C=C2\C(=O)N(c3ccc(S(N)(=O)=O)cc3)N=C2C)cc1OC,-2,/,/,/,/,/
OCc1cn(-c2ccccc2)nc1-c1ccc2c(c1)OCCO2,0,2.1*,70,-1,0.9,13
Cc1cc(NS(=O)(=O)c2ccc(NC(=O)Cc3cccs3)cc2)no1,7,1,81,-4,0.9,9
Cc1c(NC(=O)c2ccc(F)cc2)c(=O)n(-c2ccccc2)n1C,11,1.1,121,0,0.9,7
COc1ccc(CSc2nnnn2Cc2ccccc2)cc1OC,3,1.2,-0.9*,-4,0.9,3
COc1ccc(C(=O)Nc2cccc(-c3nc4ccccc4o3)c2C)cc1,-5,/,/,/,/,/
COC(=O)c1ccc(C(=O)OC)c(NC(=O)CC(c2ccccc2)c2ccccc2)c1,8,/,/,/,/,/
C(=N\Nc1ncc(-c2cccs2)s1)/c1ccccc1,10,/,/,/,/,/
COC(=O)c1c(-c2ccc(C)c(C)c2)csc1N,104*,/,/,/,/,/
Cc1ccc(C2CC(C(F)(F)F)n3nc(C(=O)Nc4ccc(C(C)O)cc4)cc3N2)cc1 (stereo unspecified),8,/,/,/,/,/
O=C(OCc1nc2ccccc2c(=O)[nH]1)c1cccs1,10,1.4,75,-5,0.9,4
CC(=O)C(Sc1ncnc2c1nnn2-c1ccc(F)cc1)C(=O)N(C)C (stereo unspecified),40,1.1,-10*,0,0.8,4
COc1ccc(CC(=O)NCCN2CCCC2)cc1,/,2.4*,/,/,/,/
O=C(Nc1ccccc1C(=O)Nc1ccc(Cl)cc1)c1ccco1,103*,/,/,/,/,/
Cc1ccc(C2CC(C(F)(F)F)n3nc(C(=O)N4CCN(c5ccccc5)CC4)cc3N2)cc1 (stereo unspecified),1,/,/,/,/,/
SMILES,HePTP inhibitor,MT1-MMP txn act,HER2 expr 66K,Hsp90 inh,TNAP act DEA,Ec RNAP inh
O=C1c2ccccc2CCC1C(O)c1ccccn1 (stereo unspecified),-13,1.3,101,/,1,10
O=C(O)CN1C(=O)/C(=C\c2ccc(-c3cccc4c3C(=O)c3ccccc3C4=O)o2)SC1=S,101*,/,/,/,/,/
Oc1ccccc1O,/,/,/,52*,/,/
CC1=NN(c2ccccc2)C(=O)C1C=C1C(=O)NC(=S)NC1=O (stereo unspecified),54*,/,/,/,/,/
CN(C1CCS(=O)(=O)C1)S(=O)(=O)c1ccc(N2CCCC2=O)cc1 (stereo unspecified),1,1.1,104,-6,0.9,21*
CC1=C(C#N)c2nc(N)c(C#N)c(C)c2/C1=C/c1ccc(-c2cccc(C(=O)O)c2)o1,103*,/,/,/,/,/
Cc1ccc2c(c1)N(CC(=O)OC(CC(C)C)C(=O)NC1CCCC1)C(=O)CO2 (stereo unspecified),3,1,-24*,0,1,4
CCOC(=O)C1=C(C)OC(N)=C(C(=O)OCC)C1c1cccnc1 (stereo unspecified),6,1.1,76,72*,1,8
c1ccc2c(-c3nc(-c4ccncc4)no3)cccc2c1,10,1.5,97,-5,0.8,3
O=C(NC(NC(=S)Nc1ccccc1)C(Cl)(Cl)Cl)c1ccccc1F (stereo unspecified),4,/,/,/,/,/

# Screening data as filed in PubChem.
